# PubChem BioAssay (NCATS)
# Several values for one entry are separate records, joined by “and”; a condition that tells them apart may be missing. Identical values can stand only once. A number with no mark means an inactive call. Activity calls are given as the source filed them. Unless noted, the call rests on the fitted dose curve; in most records, active means well fitted curve in the direction sought with a large enough effect; inconclusive means small, poorly fitted or top-dose-only effect, or another doubt; inactive means no such curve, though single readings can be large; an effect the other way counts as inactive or inconclusive.
# Assays:
# [1] = Cell Viability - HepG2 (AID 433; calls by dose curve;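 further: potency means the concentration at half of the fitted maximal effect; cells exposed to compound for 40 hours; potency for ATP loss meaning cytotoxicity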); conditions: qHTS
# Outline: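 Read-out is luciferase-based quantitation of cellular ATP as a measure of viable HepG2 cells after 40 h treatment at 37 °C. Signal decrease is scaled between DMSO-only and 100 uM tamoxifen controls, with AC50 fitted by the Hill equation.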
# [2] = target: Cytochrome P450 3A4 (Homo sapiens) (UniProt P08684); assay: qHTS Assay for Inhibitors and Substrates of Cytochrome P450 3A4 (AID 884); conditions: recombinant CYP3A4, Luciferin-PPXE luminescence; series mostly up to 57.1 µM; further: nearly all actives have a fitted effect of over 50% in size; further: potency means the concentration at half of the fitted maximal effect
# Outline: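 20 nM human CYP3A4 with 25 uM Luciferin-PPXE (at KM) in 200 mM KPO4, preincubated 10 min with compound; NADPH regeneration started a 60 min RT reaction. Luciferin detected by luminescence, normalized to 57 uM ketoconazole as full inhibition.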
# [3] = MultiTox-Fluor Cytotoxicity Assay - LYMP1-001 - Dead Cells (AID 946); conditions: LYMP1-001 lymphoblastoid cells, dead-cell protease fluorescence; series mostly up to 92.2 µM;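 further: 0% = DMSO and 100% = tetraoctylammonium bromide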
# Outline: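 AC50 from Hill fit of concentration-response; data normalized to DMSO (basal) and 15 uM tetraoctylammonium bromide (100%). LYMP1-001 lymphoblastoid cells, 2500/well, 16 hr compound at 37 C; dead-cell protease fluorescence, Ex/Em 485/520.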
# [4] = Cell Viability - LYMP2-013 (AID 970); conditions: LYMP2-013 lymphoblastoid cells viability; series mostly up to 92.2 µM; further: nearly all actives have a fitted effect of over 55% in size; further: potency means the concentration at half of the fitted maximal effect
# Outline: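 Human lymphoblastoid cells, 2500/well, were preincubated 5 hr at 37 C, then treated with compounds for 24 hr at 37 C in complete medium. Intracellular ATP was read by CellTiter-Glo luminescence; AC50 from Hill-equation fits of concentration-response data.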
# [5] = Cell Viability - LYMP2-014 (AID 983); conditions: LYMP2-014 lymphoblastoid cells, viability qHTS; series mostly up to 92.2 µM; further: nearly all actives have a fitted effect of over 50% in size; further: potency means the concentration at half of the fitted maximal effect
# Outline: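 Human lymphoblastoid cells (2500/well) were pre-incubated 5 hr at 37 C, then exposed to compounds in complete medium for 24 hr at 37 C. Intracellular ATP was read by CellTiter-Glo luminescence after 30 min at room temperature; AC50 from Hill fits.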
# [6] = target: Peroxisome proliferator-activated receptor delta (Homo sapiens) (UniProt Q03181); assay: qHTS assay for small molecule agonists of peroxisome proliferator-activated receptor delta signaling (AID 588534; calls by dose curve;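 further: 0% = DMSO basal wells and 100% = positive control agonist at 10 µM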); conditions: HEK293T PPARdelta-UAS-bla, beta-lactamase ratio, 18 h; series mostly up to 76.7 µM
# Outline: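 Cell-based beta-lactamase reporter assay run in agonist mode: cells seeded and incubated 5 hrs at 37 C, compounds added and incubated 18 hrs at 37 C. CCF4 dye fluorescence read after 2 hrs at RT; EC50 and efficacy from Hill fits.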
# [7] = target: Vitamin D3 receptor (Homo sapiens) (UniProt P11473); assay: qHTS assay for small molecule agonists of vitamin D receptor signaling (AID 588543; calls by dose curve;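 further: 0% = DMSO basal and 100% = reference agonist control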); conditions: HEK293T VDR-UAS-bla, beta-lactamase ratio, 16 h; series mostly up to 76.8 µM
# Outline: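 Reporter cells (HEK293T, VDR-UAS-bla) were seeded in medium with 2% charcoal-stripped serum and incubated 5 h, then compounds in concentration series were added for 16 h at 37 °C. Stimulation was scaled between DMSO basal and 50 nM 1α,25-dihydroxyvitamin D3.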
# [8] = Cellular Toxicity (caspase-3) H-4-II-E (AID 663); conditions: H-4-II-E rat hepatoma, scaled: DMSO 0%, 100 µM tamoxifen 100%; at 92.2 µM (top of the series);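 further: cells exposed to compound for 16 hr before readout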
# Outline: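 Luminescence from caspase-cleaved aminoluciferin substrate, read 20 min after reagent addition, reports caspase 3/7 activation in rat H-4-II-E cells after 16 hr compound exposure. Normalized to DMSO (basal) and 100 uM tamoxifen (100%); AC50 from Hill fits.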
# [9] = MultiTox-Fluor Cytotoxicity Assay - LYMP1-001 - Live Cells (AID 947); conditions: LYMP1-001 lymphoblastoid cells, live-cell protease fluorescence viability; series mostly up to 92.2 µM; further: potency means the concentration at half of the fitted maximal effect
# [10] = MultiTox-Fluor Cytotoxicity Assay - LYMP1-002 - Dead Cells (AID 960); conditions: LYMP1-002 lymphoblastoid cells, dead-cell protease fluorescence; series mostly up to 46.1 µM; further: nearly all actives have a fitted effect of over 60% in size; further: potency means the concentration at half of the fitted maximal effect
# Outline: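 Human lymphoblastoid cells (LYMP1-002), 2500/well in complete medium, were exposed to compounds for 16 hr at 37 C. Dead-cell protease activity was read as bis-AAF-R110 fluorescence (Ex/Em 485/520), normalized to DMSO and 15 uM tetraoctylammonium bromide; AC50 from Hill fits.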
# [11] = Cell Viability - LYMP2-002 (AID 977); conditions: LYMP2-002 lymphoblastoid cell viability, qHTS; series mostly up to 92.2 µM; further: potency means the concentration at half of the fitted maximal effect
# Outline: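 Luminescent ATP readout (CellTiter-Glo, 30 min room temperature) after 24 h compound exposure at 37 C of a human lymphoblastoid line, 2500 cells/well. AC50 values derived by standard Hill fitting of qHTS concentration-response data.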
# [12] = Cell Viability - LYMP2-006 (AID 978); conditions: LYMP2-006 lymphoblastoid cell viability, qHTS; series mostly up to 92.2 µM; further: nearly all actives have a fitted effect of over 60% in size; further: potency means the concentration at half of the fitted maximal effect
# Outline: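 Cells are seeded at 2500 per well and rested 5 hr at 37 C. Compounds are added across a concentration series for 24 hr at 37 C, after which ATP is quantified by luciferase luminescence.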
# [13] = qHTS assay for small molecule disruptors of the mitochondrial membrane potential - 1 hr assay (AID 651754; calls by dose curve; further: nearly all actives have a fitted effect of over 35% in size; further: potency means the concentration at half of the fitted maximal effect); conditions: series mostly up to 92.2 µM
# Outline: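 HepG2 cells, attached overnight at 37C, were exposed to compound or DMSO vehicle for 1 hr at 37C, 5% CO2, then stained with Mito-MPS dye for 30 min. Red aggregate versus green monomer fluorescence reports membrane potential.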
# [14] = qHTS assay for cell viability of HEK293 cells (AID 743288); conditions: ATP luminescence (CellTiter-Glo), 18 h; max response: hits give low values; further: nearly all actives have a fitted effect of over 50% in size; further: potency means the concentration at half of the fitted maximal effect; on max response: on the % scale 0 is the no-effect control and ±100 the full control effect
# Outline: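 HEK293 parental, 2,000 cells/well; ≥5 h pre-incubation 37 C; pintool compound addition; 18 h, 37 C; CellTiter-Glo 30 min RT; luminescence read.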
# [15] = Cell Viability - LYMP2-010 (AID 981); conditions: LYMP2-010 lymphoblastoid cell viability, qHTS; series mostly up to 92.2 µM; further: nearly all actives have a fitted effect of over 55% in size; further: potency means the concentration at half of the fitted maximal effect
# Outline: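 Human lymphoblastoid LYMP2-010 cells (2500/well) were preincubated 5 hr at 37 C, then exposed to compounds for 24 hr at 37 C in complete medium. Intracellular ATP was measured by CellTiter-Glo luminescence after 30 min at room temperature; AC50 from Hill-fitted concentration-response.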
# [16] = Cell Viability - LYMP2-022 (AID 987); conditions: LYMP2-022 lymphoblastoid cell viability; series mostly up to 92.2 µM; further: nearly all actives have a fitted effect of over 55% in size; further: potency means the concentration at half of the fitted maximal effect
# Outline: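 Human lymphoblastoid cells, 2500/well, preincubated 5 hr at 37 C, then exposed to compounds over a concentration range for 24 hr at 37 C in complete medium. Viability read as intracellular ATP by CellTiter-Glo luminescence after 30 min at room temperature; AC50 from Hill fits.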
# [17] = Cell Viability - LYMP2-024 (AID 988); conditions: LYMP2-024 lymphoblastoid cell viability; series mostly up to 92.2 µM; further: nearly all actives have a fitted effect of over 60% in size; further: potency means the concentration at half of the fitted maximal effect
# Outline: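 Human lymphoblastoid cells (2500/well) in complete medium were preincubated 5 hr at 37 C, then exposed to compounds for 24 hr at 37 C. Intracellular ATP was read by CellTiter-Glo luminescence; AC50 from Hill-equation fits of concentration-response data.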
# [18] = Cell Viability - LYMP2-026 (AID 989); conditions: LYMP2-026 lymphoblastoid cell viability, qHTS; series mostly up to 92.2 µM; further: nearly all actives have a fitted effect of over 50% in size; further: potency means the concentration at half of the fitted maximal effect
# Outline: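 Human lymphoblastoid cells (2500/well) in complete medium were preincubated 5 hr at 37 C, then exposed to compounds for 24 hr at 37 C. Cellular ATP was read by CellTiter-Glo luminescence; AC50 from Hill-equation fits of concentration-response data.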
# [19] = target: Estrogen receptor (Homo sapiens) (UniProt P03372); assay: qHTS assay for small molecule antagonists of estrogen receptor alpha signaling (AID 588513; active means well fitted curve in the direction sought with a large enough effect in the signal ratio, with a control signal flat, not every such curve was filed as active; inconclusive means small, poorly fitted or top-dose-only effect, or effect the other way, or a change in a side signal; inactive means no such curve, though single readings can be large or run the other way; the % refers to the signal ratio; further: potency means the concentration at half of the fitted maximal effect); conditions: ER-alpha-UAS-bla HEK293, beta-lactamase ratio, antagonist mode; series mostly up to 76.9 µM
# Outline: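 Fluorescence from CCF4 substrate after 2 h at room temperature gave reporter activity; cells had been exposed to compound and 0.5nM 17-beta-estradiol for 18 h at 37 C. Hill-equation fitting yielded IC50 and maximal response.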
# [20] = target: Glucocorticoid receptor (Homo sapiens) (UniProt P04150); assay: GR-EFC Redistribution (AID 451; calls by dose curve; further: potency means the concentration at half of the fitted maximal effect); conditions: CHO-K1 GR-EFC translocation, beta-gal luminescence, 2 h
# Outline: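 CHO-K1 cells stably expressing nuclear-localized β-gal enzyme acceptor and GR fused C-terminally to the enzyme donor fragment; ligand-driven nuclear translocation restores β-gal by complementation. Compounds titrated up to 46 uM final, 2 h at 37 °C; luminescence read.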
# Chain of Estrogen receptor (Homo sapiens) (P03372 whole entry, looked up): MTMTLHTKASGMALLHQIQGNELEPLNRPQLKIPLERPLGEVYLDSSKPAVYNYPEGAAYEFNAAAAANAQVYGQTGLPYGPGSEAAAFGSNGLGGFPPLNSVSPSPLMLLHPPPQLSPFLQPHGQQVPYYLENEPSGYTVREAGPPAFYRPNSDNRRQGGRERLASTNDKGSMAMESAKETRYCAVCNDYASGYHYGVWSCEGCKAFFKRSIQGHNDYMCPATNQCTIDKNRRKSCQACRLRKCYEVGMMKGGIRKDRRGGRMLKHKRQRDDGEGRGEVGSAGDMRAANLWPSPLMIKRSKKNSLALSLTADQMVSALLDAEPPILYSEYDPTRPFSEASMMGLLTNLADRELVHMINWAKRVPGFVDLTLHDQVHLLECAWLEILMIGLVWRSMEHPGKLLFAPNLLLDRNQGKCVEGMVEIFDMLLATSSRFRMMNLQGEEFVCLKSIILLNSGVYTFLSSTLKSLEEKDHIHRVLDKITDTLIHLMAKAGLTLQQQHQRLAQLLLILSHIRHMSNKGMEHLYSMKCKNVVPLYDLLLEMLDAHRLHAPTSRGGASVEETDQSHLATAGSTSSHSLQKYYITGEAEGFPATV
# Chain of Vitamin D3 receptor (Homo sapiens) (P11473 whole entry, looked up): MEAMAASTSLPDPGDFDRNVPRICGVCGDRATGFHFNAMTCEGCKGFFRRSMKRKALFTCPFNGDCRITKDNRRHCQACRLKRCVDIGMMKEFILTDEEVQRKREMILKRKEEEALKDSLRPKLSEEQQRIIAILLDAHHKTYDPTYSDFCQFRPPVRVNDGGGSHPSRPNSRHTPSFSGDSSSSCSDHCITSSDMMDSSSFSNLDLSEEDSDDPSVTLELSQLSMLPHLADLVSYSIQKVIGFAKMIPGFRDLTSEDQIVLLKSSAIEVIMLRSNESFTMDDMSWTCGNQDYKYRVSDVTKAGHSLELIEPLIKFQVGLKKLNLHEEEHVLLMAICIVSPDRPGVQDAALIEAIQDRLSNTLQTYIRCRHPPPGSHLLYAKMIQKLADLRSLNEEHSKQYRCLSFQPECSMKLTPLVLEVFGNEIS
# Chain of Cytochrome P450 3A4 (Homo sapiens) (P08684 whole entry, looked up): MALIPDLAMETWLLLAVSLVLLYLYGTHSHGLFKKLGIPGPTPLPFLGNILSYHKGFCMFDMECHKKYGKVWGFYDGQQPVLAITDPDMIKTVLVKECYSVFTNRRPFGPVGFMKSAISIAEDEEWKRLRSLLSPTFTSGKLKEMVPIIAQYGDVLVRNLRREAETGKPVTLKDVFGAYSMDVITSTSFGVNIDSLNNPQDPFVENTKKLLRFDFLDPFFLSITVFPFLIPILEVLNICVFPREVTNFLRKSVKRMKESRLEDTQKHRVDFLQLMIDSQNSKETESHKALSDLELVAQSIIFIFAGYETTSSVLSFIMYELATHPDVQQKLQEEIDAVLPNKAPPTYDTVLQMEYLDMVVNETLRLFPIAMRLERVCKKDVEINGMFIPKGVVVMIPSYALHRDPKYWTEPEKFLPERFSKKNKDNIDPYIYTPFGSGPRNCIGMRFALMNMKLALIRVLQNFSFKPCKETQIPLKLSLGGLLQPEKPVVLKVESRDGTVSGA
# Chain of Glucocorticoid receptor (Homo sapiens) (P04150 whole entry, looked up, the tested form may be a part): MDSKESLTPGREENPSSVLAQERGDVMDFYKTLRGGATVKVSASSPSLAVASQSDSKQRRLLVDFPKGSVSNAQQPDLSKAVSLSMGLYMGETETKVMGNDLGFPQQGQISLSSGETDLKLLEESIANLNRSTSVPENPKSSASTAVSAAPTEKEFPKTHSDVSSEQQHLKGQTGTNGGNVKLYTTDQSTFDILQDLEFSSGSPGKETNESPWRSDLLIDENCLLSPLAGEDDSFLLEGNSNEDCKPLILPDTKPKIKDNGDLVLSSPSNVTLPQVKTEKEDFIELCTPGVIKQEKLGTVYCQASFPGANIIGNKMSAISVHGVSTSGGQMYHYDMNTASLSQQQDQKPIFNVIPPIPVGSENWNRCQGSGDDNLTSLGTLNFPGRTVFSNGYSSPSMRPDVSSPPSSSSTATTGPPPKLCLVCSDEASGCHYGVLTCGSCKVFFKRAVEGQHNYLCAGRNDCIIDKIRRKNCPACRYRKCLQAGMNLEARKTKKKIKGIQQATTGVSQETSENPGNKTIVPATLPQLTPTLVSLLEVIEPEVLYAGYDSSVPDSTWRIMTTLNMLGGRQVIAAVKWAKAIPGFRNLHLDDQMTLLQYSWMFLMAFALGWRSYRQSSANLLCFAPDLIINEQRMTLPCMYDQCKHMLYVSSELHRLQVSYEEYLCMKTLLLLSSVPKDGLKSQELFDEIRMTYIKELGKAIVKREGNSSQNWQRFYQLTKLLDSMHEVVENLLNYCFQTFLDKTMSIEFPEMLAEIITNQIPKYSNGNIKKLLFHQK
# Chain of Peroxisome proliferator-activated receptor delta (Homo sapiens) (Q03181 whole entry, looked up): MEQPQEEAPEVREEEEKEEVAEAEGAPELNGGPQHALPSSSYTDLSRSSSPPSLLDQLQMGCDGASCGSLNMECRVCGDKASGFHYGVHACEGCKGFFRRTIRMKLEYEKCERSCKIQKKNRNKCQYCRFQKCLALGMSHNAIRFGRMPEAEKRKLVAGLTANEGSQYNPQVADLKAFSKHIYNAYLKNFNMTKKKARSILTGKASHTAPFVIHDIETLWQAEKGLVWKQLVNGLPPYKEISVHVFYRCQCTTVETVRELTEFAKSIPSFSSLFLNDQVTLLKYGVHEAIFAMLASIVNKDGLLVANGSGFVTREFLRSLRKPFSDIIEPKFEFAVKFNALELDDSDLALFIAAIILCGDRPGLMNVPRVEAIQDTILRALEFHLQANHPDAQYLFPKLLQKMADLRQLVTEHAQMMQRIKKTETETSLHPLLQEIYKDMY
smiles,measurement,setting,value
ClC1=C(Cl)C2(Cl)C3C(Cl)C(Cl)CC3C1(Cl)C2(Cl)Cl (configuration not stated),Potency,[1],> 92 µM
same,Potency,[2],15.8 µM (active)
same,Potency,[3],inactive
same,Potency,[4],inactive
same,Potency,[5],inactive
same,outcome,[6],inactive
same,outcome,[7],inactive
N#CC(Cl)Cl,caspase-3 activation,[8],0.178%
same,Potency,[3],inactive
same,Potency,[9],inactive
same,Potency,[10],inactive
same,Potency,[4],20 µM (active)
same,Potency,[11],12.6 µM (active)
same,Potency,[12],12.6 µM (active)
same,Potency,[5],50.1 µM (active)
same,outcome,[6],inactive
same,outcome,[7],inactive
same,Potency,[13],inactive
same,Potency,[14],14.1 µM (active)
O=C(O)C1C(C(=O)O)C2(Cl)C(Cl)=C(Cl)C1(Cl)C2(Cl)Cl (configuration not stated),Potency,[1],> 92 µM
same,caspase-3 activation,[8],-0.161%
same,Potency,[2],inactive
same,Potency,[3],inactive
same,Potency,[9],inactive
same,Potency,[10],inactive
same,Potency,[4],inactive
same,Potency,[11],inactive
same,Potency,[12],inactive
same,Potency,[15],inactive
same,Potency,[5],inactive
same,Potency,[16],inactive
same,Potency,[17],inactive
same,Potency,[18],inactive
same,Potency,[19],inactive
same,outcome,[6],inactive
same,Potency,[13],inactive
same,max response,[14],0.0125%
Clc1ccc(C(c2ccc(Cl)cc2)C(Cl)Cl)cc1,caspase-3 activation,[8],87.3% (active)
same,Potency,[2],inactive
same,Potency,[10],15.8 µM (active)
same,Potency,[4],inactive
same,Potency,[11],inactive
same,Potency,[12],inactive
same,Potency,[15],inactive
same,Potency,[5],inactive
same,Potency,[16],inactive
same,Potency,[17],inactive
same,Potency,[18],inactive
same,Potency,[19],39.8 µM [inconclusive] (active)
same,outcome,[6],inactive
same,outcome,[7],inactive
same,Potency,[13],59.6 µM (active)
O=[N+]([O-])c1ccccc1Cl,Potency,[1],> 92 µM
same,max response,[14],-0.622% and -10.4%
C[C@@H]1CC[C@@]2(OC1)O[C@H]1[C@@H](O)[C@H]3[C@@H]4CC[C@H]5C[C@@H](O[C@@H]6O[C@H](CO)[C@H](O[C@@H]7O[C@H](CO)[C@@H](O)[C@H](O[C@@H]8OC[C@@H](O)[C@H](O)[C@H]8O)[C@H]7O[C@@H]7O[C@H](CO)[C@@H](O)[C@H](O[C@@H]8O[C@H](CO)[C@@H](O)[C@H](O)[C@H]8O)[C@H]7O)[C@H](O)[C@H]6O)[C@H](O)C[C@]5(C)[C@H]4CC[C@]3(C)[C@H]1[C@@H]2C,Potency,[1],11.9 µM (active)
same,caspase-3 activation,[8],-3.54%
same,Potency,[2],inactive
same,Potency,[9],12.6 µM (active)
same,Potency,[4],20 µM (active)
same,Potency,[11],25.1 µM (active)
same,Potency,[12],20 µM (active)
same,Potency,[15],20 µM (active)
same,Potency,[5],25.1 µM (active)
same,Potency,[16],15.8 µM (active)
same,Potency,[17],12.6 µM (active)
same,Potency,[18],15.8 µM (active)
same,Potency,[19],8.91 µM [inconclusive] (active)
same,Potency,[13],26.6 µM (active)
C[C@H]1CC[C@@H]2[C@@H](C)C(=O)O[C@H]3O[C@@]4(C)CC[C@@H]1[C@]32OO4,Potency,[20],> 46 µM
C=C(C)[C@H]1[C@H]2OC(=O)[C@@H]1[C@]1(O)C[C@H]3O[C@]34C(=O)O[C@H]2[C@]14C,Potency,[20],> 46 µM
O=c1ccc2cc(O[C@@H]3O[C@@H](CO)[C@@H](O)[C@@H](O)[C@H]3O)c(O)cc2o1,Potency,[20],> 46 µM
Oc1cc2c(cc1O)[C@H]1c3ccccc3CN[C@H]1CC2,Potency,[20],> 46 µM
COC[C@H]1OC(=O)c2coc3c2[C@@]1(C)C1=C(C3=O)[C@H]2CCC(=O)[C@@]2(C)C[C@H]1OC(C)=O,Potency,[20],> 46 µM
CC(C)(O)[C@H]1[C@H]2OC(=O)[C@@H]1[C@]1(O)C[C@H]3O[C@]34C(=O)O[C@H]2[C@]14C,Potency,[20],> 46 µM
COc1cc2c(cc1OC)-c1c(O)c(OC)cc3c1[C@@H](C2)N(C)CC3,Potency,[20],> 46 µM
COc1cc2c(cc1OC)-c1c(OC)c(OC)c(CO)c3c1[C@H](C2)N(C)CC3,Potency,[20],> 46 µM
COC1=C[C@H]2[C@@H]3Cc4ccc(OC)c(O)c4[C@@]2(CCN3C)CC1=O,Potency,[20],> 46 µM
OC[C@H]1CCCN2CCCC[C@@H]12,Potency,[20],> 46 µM
CC1=CC(=O)C2=C(C)C[C@H](O)[C@@H]3[C@@H](OC(=O)[C@H]3C)[C@H]12,Potency,[20],> 46 µM
CC[C@H](CO)NC(=O)[C@H]1C=C2c3cccc4[nH]cc(c34)C[C@H]2N(C)C1,Potency,[20],> 46 µM
C[C@@]12CCC[C@](C)(C(=O)O)[C@@H]1CCc1ccc(O)cc12,Potency,[20],> 46 µM
COc1cc2c(cc1O)CCN[C@H]2C,Potency,[20],> 46 µM
